Laboratory results as given in the supplement of paper PMC6555819.

Experiments:
Test in all cases: PBM binding z-score (relative to random genomic background probes); higher = stronger binding; sequences stand for … in GC…GCGATTGACAGCGTAGAATGAAGG
[1] = system: PPARg:RXRa DBDmut IVT, anti-RXR (DBD mutation: RXRa K156A/R161A, NR concentration 270 nM, RXRa partner concentration 90 nM)
Method in brief: (§1)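 Ligand-free nuclear receptor dimers were applied to custom Agilent 4×180K protein-binding microarrays whose double-stranded probes carried direct-repeat seeds, single-nucleotide variants, half-site ablations and random human genomic background sequences in 34-nt variable regions. Incubation lasted 1 h. Binding z-scores were computed against the random background probes from regression-normalized fluorescence.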

[2] = system: PPARg:RXRa IVT, anti-PPARg (NR concentration 270 nM, RXRa partner concentration 90 nM)
Method in brief: as §1

[3] = system: PPARg DBDmut:RXRa IVT, anti-PPARg (DBD mutation: PPARg1 K132A/R137A, NR concentration 270 nM, RXRa partner concentration 90 nM)
Method in brief: as §1

[4] = system: PPARg DBDmut IVT, anti-PPARg (DBD mutation: PPARg1 K132A/R137A, NR concentration 270 nM)
Method in brief: as §1

[5] = system: PPARg homodimer (NR concentration 180 nM)
Method in brief: as §1

[6] = system: PXR:RXRa (NR concentration 270 nM, RXRa partner concentration 90 nM)
Method in brief: as §1

[7] = system: PXR homodimer (NR concentration 270 nM)
Method in brief: as §1

[8] = system: RARa:RXR (NR concentration 270 nM, RXRa partner concentration 90 nM)
Method in brief: as §1

[9] = system: RARa homodimer (NR concentration 270 nM)
Method in brief: as §1

[10] = system: RARb:RXRa (NR concentration 270 nM, RXRa partner concentration 90 nM)
Method in brief: as §1

Sequence	PBM binding z-score [1]	PBM binding z-score [2]	PBM binding z-score [3]	PBM binding z-score [4]	PBM binding z-score [5]	PBM binding z-score [6]	PBM binding z-score [7]	PBM binding z-score [8]	PBM binding z-score [9]	PBM binding z-score [10]
TCTTGTATATCAAAGGTTAAGAAAGCCGAAGCCT	1.87	2.65	0.898	0.823	1.29	1.93	0.544	2.96	0.898	2.22
CCGAGTAGGTTGTGGGGCATTCAGGCAACGGTGA	1.04	1.29	-1.06	-0.659	0.736	-0.334	0.115	-0.303	0.109	0.0437
CCTAGCAGGCCACTCTGGGTCACTCAAGGCTTGA	2.5	3.22	-0.679	-2.2	0.299	1.04	-0.493	1.32	-0.337	1.55
CAGCCTAGGTCAGGGCCAGTAAAGGAGGAACGTT	1.26	1.51	-1.63	-1.14	0.652	0.328	-0.795	1.08	0.335	3.49
TTACCAGGGTGAAAGGTCGTTGATGCACGCCTTG	2.27	4.77	0.849	0.523	3.33	4.25	0.522	5.93	0.262	2.59
ATCGAAAGGTCCTGAGGTGAGTATACAGAAAGGC	-0.172	0.777	0.834	0.602	0.413	0.102	-0.0977	0.895	0.0282	1.12
CCGACTGGGGCAAGTTTACCATAACGCACAGCCA	3.19	2.78	-0.473	-0.469	0.332	-0.0221	0.029	0.0414	0.4	1.02
TTACCAAGGTGAAAGGTCGTTGATGCACGCCTTG	2.84	4.92	0.117	-0.276	1.41	3.96	0.351	5.27	0.055	3.04
CCTTACGGGTCAAGGTTATAACACGGGTGGTACG	2.12	3.6	0.305	-0.192	2.04	3.52	0.548	4.5	0.85	4.24
CCTTCTGGGCCATCAGGTCATTGATATCAACGTT	4.77	5.03	0.4	0.236	1.37	1.64	0.618	2.31	0.159	2.28
TGTATTAGTTGAAGGGCAACCGACGAGTCCGTTT	0.404	0.87	0.403	1.05	1.27	0.63	0.962	0.3	0.995	1.5
ACTCGCAGGACAAAGGTCAGAGCTACGCCAGTGA	0.731	2.9	0.371	-0.29	1.88	3.6	0.075	4.72	0.499	4.29
CGTCAAAGTTCAAGTAAGGTAACGTAAAGCACGC	0.544	2.41	0.93	0.765	3.47	5.21	3.9	4.3	1.99	5.29
CCGACTGGGGCAGAAAGGTTACGATACCATCCGG	1.98	2.35	-0.302	-0.0493	1.17	1.39	-0.337	1.72	-0.00415	1.92
TCTTGTAGATCAAGCAGGTTAACAAAGCCTGAGT	1.57	0.741	0.45	0.44	0.0405	0.699	0.326	0.629	-0.263	0.298
TGTCAAAGTTCAAAGGTAACGTAAGTATCCACAC	0.64	4.66	1.24	1.15	2.16	5.77	3.43	6.45	0.967	5.11
TTACCAAAGTGAAGGTCGTTGATCCCTCTGTAGA	0.0303	0.266	-1.3	-0.698	0.00936	1.15	0.234	1	-0.568	0.632
CCTTACGGGTGACTCCAGGTTATAGCATCGGAGT	1.25	1.42	-0.537	-0.755	0.285	1.01	0.0547	1.22	-0.139	0.499
CCGACTGGGGCATAAGGTAACCATAAGCCAGCCC	2.94	2.7	-0.714	-0.986	0.375	-0.534	-0.805	0.0245	-0.0601	0.594
AGTCAACGTTCACTAGGTAACGTAAGATTCAGCT	2.07	2.83	0.496	0.783	-0.0596	-0.163	-0.41	-0.184	-0.305	0.64
TCTTGTAGATCAACAGGAGGTTAAGACAGATCGA	1.59	0.984	0.978	0.46	-0.0911	0.727	-0.273	0.694	0.154	0.534
CCGGCTGGGGCATAAGGTTACCATAAGCCAGCCC	-0.781	0.196	-2.71	-2.08	1.02	0.131	-0.484	1.23	-0.82	1.62
ATCTCTAGATAAAGATAGTTCAGTGAATGCAAAT	-0.378	-0.22	0.441	0.839	0.626	0.206	0.643	0.29	0.981	0.124
CAGCCTACGTCAGGGCCAGTATAGGAGGAACGTT	-0.745	-0.587	-0.356	-0.405	-0.116	-0.512	-0.548	0.00174	-0.296	-0.405

Sequence	PBM binding z-score [1]	PBM binding z-score [2]	PBM binding z-score [3]	PBM binding z-score [4]	PBM binding z-score [5]	PBM binding z-score [6]	PBM binding z-score [7]	PBM binding z-score [8]	PBM binding z-score [9]	PBM binding z-score [10]
CAAACTAGGTCAAGAGGTCAAAGCCCGCTTCCCG	8.12	8.64	4.39	2.45	7.29	6.42	1.66	7.68	2.35	5.54
AGTCAAAGTTCATCTAGGTAACGTACGATATGCT	1.04	4.13	1.4	2.09	2.4	5.22	6.7	3.95	1.06	5.06
TGTTGTAGATCAGCAGGTTAAGAAAGCTGGCCAA	-1.12	-0.254	-0.00533	-1.02	-0.701	-0.454	-0.604	-0.71	-0.587	-0.157
ATCGAAAGGTCGTGAGCTGAGTATACAGAAAGGC	-0.173	1.49	0.42	0.76	1.16	2.75	0.0585	3.56	-0.0844	3.76
AATACAGGGTCATCGTAGGCCAGAGTACGCACAG	2.76	4.32	1.59	1.19	1.96	4.94	0.48	4.82	0.854	4.37
AGAATGAGGTTATACGAAGATCAGGGAAGAAAGT	2.26	2.05	0.807	0.512	0.484	1.04	0.292	1.61	0.714	1.3
ATCTCTAGGTAACCAAGTTCAGCGAATGCCGAAC	3.55	2.95	1.37	0.686	0.704	2.02	1.3	1.04	0.165	1.34
AGTATTAGTTGAGACGAGGGCAACCGATAGGTTG	-0.068	0.769	0.458	0.336	0.923	1.63	0.87	1.01	1.25	1.2
GGAACGAGGGCCAGTTGATAGCAGAGTTTGATGG	0.134	-0.54	-0.953	-0.88	-0.513	-0.515	-0.158	-0.522	-1.03	0.217
CCTACTGGGCCAAAGTTCATTGATTCCAATGCTC	4.73	6.06	-0.1	-0.115	4.94	4.5	8.31	2.99	0.508	3.13
CCGACTGGGGCAGAAAGGTTACCATGCCATCCGG	1.38	2.43	-1.53	-1.09	0.386	0.882	-0.381	1.61	-0.141	2
CGAACTAGGTCGTTGACAGGACAGTGAATAGTAA	5.75	5.01	0.86	0.354	0.203	0.234	-0.188	0.276	-0.436	1.18
CGTACAAGGTCATAGGAGGTCAGTGAAGACAGAT	3.97	5.5	1.11	0.76	3.74	6.82	3.5	5.66	1.72	5.44
ATACCAAGGTAATCGTGAGGTCGTTGATACTAAC	0.339	0.661	0.385	0.929	0.827	2.55	1.36	2.06	-0.0819	1.07
TTACCAAGGTGAAAGGCCGTTGATGCACGCCTTG	1.83	3.1	1.11	-0.0172	1.5	0.172	-0.516	1.1	-0.123	1.66
ATATGTCGGTTAGCTGGGGTCATTCAGACTAGGC	1.3	2.25	0.889	0.777	1.85	5.49	3.48	5.05	0.853	2.62
CGTCCAAGGTCATAGGAGGTCAGTGACGACAGAT	3.6	4.57	0.237	0.133	5.09	6.69	4.69	6.08	2.29	5.44
TAGGCTAGGTCATTCAGGGGCCAGTATAGAAAGC	2.09	3.13	1.07	0.104	3.69	2.64	0.0687	3.93	0.404	4.12
TCTAGTTGCTCACGGAGGTCACACACGACGGGTA	1.58	2.24	0.833	0.565	2.53	4	0.832	4.2	0.559	3.25
AGAATGACGTTACCAAAGATCAGGGAAACGCTTG	-0.672	-0.0252	0.249	0.258	0.216	-0.527	-0.0125	-0.159	0.157	-0.301
AGAACAAGGGCACGCTGAGTTGATAGCAGAGTAG	3.07	2.72	0.166	0.443	0.00636	0.845	0.17	0.366	-0.312	2.51
CGTCCAAGGTCAGAGAGCTCAGTGAATGCCGAGT	2.67	1.84	-0.717	-0.346	1.67	2.14	0.855	2.37	0.367	4.6
CCAGACAGGTGAAAGGTGACTCAGTCTGGTACGC	2.4	3.47	0.243	-0.992	1.3	1.85	0.0178	2.91	0.796	1.96
TCATATAGGTAAAGATGAAAGTCGAACGATATGA	3.2	1.97	1.28	0.63	-1.18	-0.0573	-0.0684	0.268	0.0923	0.318
